hNpr1 antagonist: antagonists of human natriuretic peptide receptor Npr1; Potency, µM (series often up to 46.3 µM), usual class: inhibitors; HEK293 hNpr1 GloSensor cGMP, ANP-stimulated luminescence; 76,000 tested, 1.6% active; P16066; calls by dose curve; further: nearly all actives have a fitted effect of over 60% in size
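HEK293 cells stably expressing human Npr1 and cGMP GloSensor pGS-40F, loaded 2 h with 2% GloSensor reagent, given compound 30 min at room temperature. Luminescence read before and 20 min after 0.1 nM hNppA.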
HEK cytotox: HEK 293 cell cytotoxicity. HEK 293 viability, ATP luminescence (CellTiter-Glo), 48-72 h. Potency, µM (series often up to 115 µM), actives largely listed as inhibitors. 94,000 tested, 6.6% active; further: nearly all actives have a fitted effect of over 60% in size
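ATP-coupled CellTiter-Glo luminescence served as viability read-out, recorded 10 min after reagent addition at room temperature. HEK 293 cells, 250 cells/well, had been incubated with pintool-transferred compound for 48 or 72 hr at 37 degree Celsius.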
FLuc inh: Photinus pyralis luciferase inhibition; P08659; purified P. pyralis luciferase, luminescence, biochemical; Potency, µM (titrated, usually from 115 µM), hits mostly inhibitors; 76,000 tested, 2.5% active; AID 1347043; further: nearly all actives have a fitted effect of over 65% in size
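Purified P. pyralis luciferase (10nM final) in 50mM Tris acetate pH 7.5, 10mM Mg acetate, 0.01% Tween-20, 0.05% BSA with 10uM D-luciferin and 10uM ATP. Compounds titrated qHTS. Luminescence imaged on CCD.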
3T3 cytotox: cytotoxic compounds in NIH 3T3 cells; NIH 3T3 viability, CellTiter-Glo ATP luminescence, 48-72 h; Potency, µM (titrated, usually from 96.7 µM), usual class: inhibitors; 94,000 tested, 4.3% active; further: nearly all actives have a fitted effect of over 55% in size
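First NIH 3T3 cells are plated at 400 cells/well; next compound is pinned in; then plates incubate 48 or 72 hr at 37 °C; finally CellTiter-Glo is added and luminescence read after 10 min.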
A number is an active result; n = inactive; u = inconclusive; x = no result given. In the library only some 11% were active in any assay of this set; here they are far more common. Unless noted, the call rests on the fitted dose curve; in most records, active means well fitted curve in the direction sought with a large enough effect; inconclusive means small, poorly fitted or top-dose-only effect, or another doubt; inactive means no such curve, though single readings can be large; an effect the other way counts as inactive or inconclusive.

SMILES	hNpr1 antagonist	HEK cytotox	FLuc inh	3T3 cytotox
CCOC(=O)[C@@H]1CN(C(=O)CCc2ccccc2)[C@H]2c3ccc(OC)cc3O[C@@H]12	x	n	x	u
Cc1ccc2nc(CO[C@H]3CN(Cc4ccc(F)c(F)c4)C[C@H]3F)[nH]c2c1	n	u	n	u
Cc1nc2c(c(-c3ccc(O)cc3)n1)CN(C(=O)C1CC1)CC2	n	n	n	n
O=C(c1ccn[nH]1)N1CC(c2ncc3c(-c4cccc(C(F)(F)F)c4)nccn23)C1	n	u	n	u
O=C(NC1CCN(c2cc(-c3ccccc3)[nH]n2)C1)c1ccc2cc[nH]c2c1 (centres undefined)	n	u	n	u
COCCNc1ncccc1-c1noc([C@@H]2CCCN2CC(C)(C)C)n1	n	u	n	50µM
COc1ccc(-c2ccnc3nc(C4CCC4)nn23)c(F)c1	n	u	n	u
CCN1C(=O)C2(CCN(S(=O)(=O)c3ccc(C(F)(F)F)cc3)CC2)c2ccccc21	n	32µM	n	n
CC(C)CNc1ccc2c(n1)C(C)(C(=O)Nc1cccnc1)CN(Cc1ccccc1)C2 (centres undefined)	n	50µM	n	28µM
COC1C(=O)N(c2cccc(F)c2)C12CCN(C(=O)CCc1c[nH]c3ccccc13)CC2 (centres undefined)	n	u	n	n
COc1ccc(-c2cc(N3CCC(NC(=O)c4ccc5c(c4)OCO5)C3)n[nH]2)cc1 (centres undefined)	n	79µM	n	u
COCc1ccccc1-c1cn(C)c(=O)n2cc(COc3ccc(Cl)cc3)nc12	u	u	n	u
Cc1cn2nc(C(=O)N3CCC(NC(=O)c4ccccc4)CC3)cc2c(=O)[nH]1	n	n	n	n
CCN(Cc1ccncc1)C(=O)C1(Oc2ccc(C)cc2)CCNCC1	n	n	n	n
COc1ccccc1CN1C[C@@H](CO)[C@H](c2ccccn2)C1	n	u	n	n
Cc1cnn(-c2cc(N3CCC(n4cc(C5CCCC5)nn4)CC3)ncn2)c1	u	45µM	n	u
Cc1nc2c(c(-c3ccc(O)cc3)n1)CN(C(=O)c1cccc(Cl)c1)CC2	n	u	n	n
CN1CCCN(C(=O)Cc2ccc(OC(F)(F)F)cc2)c2ccccc21	n	u	n	39.8µM
CCN(CC)C(=O)c1coc(COc2ccc3c(c2)C(c2ccc(C)cc2)N(C(=O)C2CC2)CC3)n1 (centres undefined)	n	10µM	n	u
NCCc1cccc(CN2CCCC(COc3ccccc3F)C2)c1 (centres undefined)	n	u	n	35µM
O=C(NCc1ccc(F)cc1)c1ccc2nnc(Cc3ccc(Cl)cc3)n2c1	x	39.8µM	x	u
COc1ccccc1-c1ccc2ncn(Cc3ccccc3)c(=O)c2n1	n	u	n	7.94µM
O=C(c1ccc2cc[nH]c2c1)N1CCC(n2cc(-c3nc(-c4ccccc4)no3)nn2)CC1	n	39.8µM	u	u
Cc1ccc(CN2CCN(c3nc(C)ccc3C#N)CC2CCO)cc1 (centres undefined)	n	u	n	n
O=c1c2c(n(Cc3cccnc3)n1CCc1ccccc1)CN(CC1CCOC1)CC2 (centres undefined)	n	n	n	44.7µM
SMILES	hNpr1 antagonist	HEK cytotox	FLuc inh	3T3 cytotox
COc1ccc(C(=O)N2C[C@@H]3C[C@H](C2)c2c(NC(=O)Nc4ccccc4)ccc(=O)n2C3)cc1	n	10µM	n	n
COc1cc(-c2nc(-c3c(C)noc3C)cc3c2cc(C)n3C)ccn1	n	u	n	u
Cc1ccc(CN2CCCCCCNC(=O)[C@@H]3C[C@@H](C(=O)NCCc4c[nH]c5ccccc45)C[C@@H]32)o1	n	u	n	u
O=C(CN1CCOCC1)N1CCNc2cnc(Nc3ccc(-n4ccnc4)cc3)nc2C1	n	n	n	39.8µM
O=C(NC1CCCCC1)C1CCCN(Cc2cccc(-c3cccs3)c2)C1 (centres undefined)	x	u	x	28.2µM
CO[C@H]1[C@H](NC(=O)Cc2c[nH]c3ccccc23)c2ccccc2C12CCNCC2	n	n	n	n
O=c1c2c(n(Cc3cccnc3)n1-c1ccccc1)CN(CC1CCOC1)CC2 (centres undefined)	n	n	n	u
CN1C[C@@H](NC(=O)Nc2ccc(C(F)(F)F)cc2)C[C@H]1c1nc(-c2ccc(Cl)cc2)no1	u	20µM	n	8.9µM
CC(=O)NC[C@@H]1C=C(C)[C@H](Cc2nc3ccccc3[nH]2)C[C@H]1C(C)C	n	u	n	u
CC(=O)N1CCC(NC[C@@H]2C=C(C)[C@H](Cc3nc4ccccc4[nH]3)C[C@H]2C(C)C)CC1	n	89µM	n	112µM
Cc1ccc(-c2cc3c(=O)n(CCNC(=O)c4cc(C5CC5)[nH]n4)ccn3n2)c(C)c1	u	u	1.3µM	n
Cc1cc2nc(CO[C@H]3CN(Cc4ccc(S(C)(=O)=O)cc4)C[C@H]3F)[nH]c2cc1C	n	u	56µM	n
COC(=O)CNC(=O)C1CCCN1C(=O)c1cccc(-c2cccnc2)c1 (centres undefined)	x	u	x	n
Cc1ccc(C(=O)N2CCC(n3cc(-c4nc(-c5ccccc5)no4)nn3)C2)cc1C (centres undefined)	2µM	44.7µM	31.6µM	u
Fc1ccc(CN2CC(N3CCc4ccccc43)C2)cc1	x	n	x	n
CCN(C)C(=O)CCc1c(C)nn(-c2cccc(C)c2)c1Oc1ccccc1	n	40µM	n	35µM
COc1ccc2[nH]c(C[C@@H]3C[C@@H](C(C)C)[C@H](CNC(=O)c4cccnc4)C=C3C)nc2n1	n	56.2µM	n	u
COc1ccccc1-c1ccc2ncc(Nc3ccc(CCO)cc3)n2n1	n	u	u	u
Cc1ccc(-c2noc([C@@H]3C[C@@H](O)CN3Cc3ccc(C(=O)O)cc3)n2)cc1F	n	n	50µM	n
O=C(NCC1CC1)c1cccc(OC2CN(Cc3ccncc3F)C2)c1	n	n	n	n
Cc1noc(C)c1CN1CC[C@@H]2OCC(=O)N(Cc3c[nH]c4ccccc34)[C@H]2CC1	n	u	n	n
O=C1COCC2(CN1Cc1cccc(OC(F)(F)F)c1)CN(c1ccccn1)C2	n	u	n	n
COc1cccc(CNC[C@H]2O[C@H](Cc3cc(CN4CCOCC4)on3)CC[C@@H]2O)c1	n	n	n	n
COc1ccc(-c2cc(C[C@H]3CNCC[C@H]3CC(=O)Nc3nccs3)no2)cc1	n	100µM	n	79.4µM
COc1ccccc1N1CCCc2ncc(C(=O)NCCOc3ccccc3)cc21	n	100µM	n	89.1µM
SMILES	hNpr1 antagonist	HEK cytotox	FLuc inh	3T3 cytotox
Cc1cn2nc(C(=O)N3CCC(C(=O)NCCc4ccccc4)CC3)cc2c(=O)[nH]1	n	n	n	n
CC1CCCN(c2ncnc3c2CN(c2ccccc2)C(=O)N(C)C3)C1 (centres undefined)	n	n	n	n
COc1ccc(CN2Cc3[nH]cnc3C[C@H]2c2nc(-c3ccc(C)cc3)no2)cc1	n	100µM	40µM	79µM
O=C(c1nc2cccnc2n(C2CC2)c1=O)N1CCC(c2ccccc2)CC1	x	n	x	n
COc1ccccc1CC(=O)NC1CCN(c2cc(-c3ccccc3)[nH]n2)C1 (centres undefined)	n	u	n	n
Cc1ccc(C2NC(=O)N(CC(=O)Nc3ccc(Br)cc3F)C3=C2C(=O)OC3)cc1 (centres undefined)	n	35µM	n	u
COc1ccc(N2CCN(c3nc(C(=O)NCc4ccccc4C)cs3)CC2)cc1	n	28µM	n	u
O=c1[nH]c(C2CCCN(CC3CCCC3)C2)nc2ccc(F)cc12 (centres undefined)	n	32µM	n	40µM
O=S(=O)(c1ccc(F)cc1)N1CCC(OC2CCN(Cc3ccccc3)CC2)CC1	n	u	n	u

High-throughput results deposited in PubChem BioAssay by National Center for Advancing Translational Sciences (NCATS).
